# Results reported in PubChem BioAssay.
# The source made the active and inactive calls. Unless noted, the rule behind the calls is not given here.
# What was measured:
# [1] = test system: Wnt5a (protein binding on small-molecule microarray); assay: small molecules binding Wnt5a protein – biophysical, small-molecule microarray, 635/667 nm fluorescence, primary screen (AID 1142); settings: 635 nm fluorescence, higher = more signal;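 note: fluorescence read at 667 nm with signal to noise per printed feature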
# [2] = ATP-based viability of Huh7 replicon cells – cell-based, CellTiter-Glo luminescence, basal, 48 h, cytotoxicity control for HCV replication inhibitor project, primary screen (AID 1143); settings: higher = more signal, called active from +8 up or from −8 down;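 note: Huh7 hepatoma cells carrying a hepatitis C replication reporter with no stimulus; test concentration not given here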
# [3] = Pseudomonas biofilm growth suppression – PAO1 strain, BacTiter-Glo luminescence, LB-PBS, primary screen (AID 1144); settings: P. aeruginosa PAO1 biofilm, 12 h, higher = more signal
# [4] = basal CRE-LacZ reporter activity in PC12 – cell-based, unstimulated, primary screen (AID 1145); settings: no forskolin, luminescence, 4.5 h, higher = more signal, called active from +8 up or from −8 down
# [5] = forskolin-driven CRE-LacZ activity in PC12 – cell-based, CRE-LacZ reporter, forskolin-stimulated, primary screen (AID 1146); settings: luminescence, 4.5 h, higher = more signal, called active from +8 up or from −8 down;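 note: PC12 cells with 6xCRE LacZ reporter stimulated by forskolin 10 µM; beta-galactosidase reporter signal reflecting CREB driven transcription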
# [6] = target: Streptavidin (Streptomyces avidinii) (UniProt P22629); assay: compounds binding control protein streptavidin – biophysical, small-molecule microarray, 635/667 nm fluorescence, artefact control for SMM compound annotation, primary screen (AID 1147); settings: higher = more signal;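 note: signal reflects streptavidin binding to arrayed compounds as a control protein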
# [7] = probe aInhba binding on compound microarray – biochemical, small-molecule microarray, 635/667 nm fluorescence, primary screen (AID 1148); settings: higher = more signal;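 note: score merges 667nm spot fluorescence with signal-to-noise for antibody binding to printed compounds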
# Torsin-1A (Homo sapiens) [8] = target: Torsin-1A (Homo sapiens) (UniProt O14656); assay: TOR1A wild-type binding on microarray – cell lysate, small-molecule microarray, lysate, 635/667 nm, primary screen (AID 1149); settings: COS7 hTOR1A-WT lysate, 635 nm fluorescence, higher = more signal
# Torsin-1A (Homo sapiens) [9] = target: Torsin-1A (Homo sapiens) (UniProt O14656); assay: torsin A mutant lysate binding on microarrays – cell lysate, small-molecule microarray, COS7 lysate, 635/667 nm fluorescence, primary screen (AID 1150); settings: COS7 hTOR1A mutant lysate, 635 nm fluorescence, higher = more signal;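 note: score pools 667 nm emission and signal to noise measuring lysate protein binding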
# [10] = test system: Sonic hedgehog protein (Shh); assay: Sonic hedgehog microarray binding compounds – biochemical, small-molecule microarray, 635/667 nm fluorescence, primary screen (AID 1151); settings: 635 nm fluorescence, higher = more signal;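 note: Shh protein binding to compounds spotted on small-molecule microarray slides; score combines spot fluorescence intensity with signal-to-noise across triplicate slides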
# [11] = optical density shifts of acrAB sulA E. coli – strain DRC41, OD650, 48 h, E. coli filamentation inducer project, primary screen (AID 1152); settings: higher = more signal, called active from +8 up or from −8 down;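 note: E. coli MC1000 strain DRC41 lacking acrAB efflux pump and sulA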
# [12] = probe aLefty1 binding on compound microarray – biochemical, small-molecule microarray, 635/667 nm fluorescence, primary screen (AID 1153); settings: higher = more signal;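 note: score merges spot fluorescence with signal-to-noise ratio from the scanned slide images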
# [13] = plasmodial surface anion channel blockers, osmotic lysis – cell-based, P. falciparum Indochina, OD700, 1 h, primary screen (AID 1154); settings: P. falciparum Indochina infected RBC osmotic lysis, higher = more signal, called active from +8 up or from −8 down
# [14] = plasmodial surface anion channel blockers, osmotic lysis – cell-based, P. falciparum Indochina, OD700, 2 h, primary screen (AID 1155);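 note: lysis reports solute entry through the parasite surface anion channel PSAC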; settings: P. falciparum Indochina infected erythrocytes, higher = more signal, called active from +8 up or from −8 down
# [15] = changes in parasitized red cell lysis, either direction – P. falciparum Indochina, OD700, 3 h, PSAC antagonist project, primary screen (AID 1156); settings: P. falciparum-infected erythrocytes, osmotic lysis, higher = more signal, called active from +8 up or from −8 down
# [16] = plasmodial surface anion channel blockers, osmotic lysis – cell-based, P. falciparum Indochina, OD700, 18 h, primary screen (AID 1157); settings: P. falciparum Indochina infected erythrocytes, osmotic lysis OD700, 18 h; higher = more signal, called active from +8 up or from −8 down
# [17] = S6 kinase pathway phospho-S6 level changes – cell-based, A549, cytoblot, luminescence, serum-stimulated, primary screen (AID 1158); settings: 5 h, higher = more signal;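 note: serum-stimulated A549 lung adenocarcinoma cells; signal is phosphorylated S6 detected by cytoblot immunostaining with HRP secondary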
# [18] = target: NADPH oxidase 2 (Homo sapiens) (UniProt P04839); assay: compounds shifting NOX2 Amplex Red fluorescence – cell-based, HEK293-NOX2, PMA-stimulated, NOX inhibitor project, primary screen (AID 1159); settings: 45 min, higher = more signal, called active from +8 up or from −8 down; note: test concentration not given here
# [19] = target: NADPH oxidase 4 (Homo sapiens) (UniProt Q9NPH5); assay: compounds shifting NOX4 Amplex Red fluorescence – cell-based, HEK293-NOX4, tetracycline-induced, NOX inhibitor project, primary screen (AID 1160); settings: HEK293-NOX4, Amplex Red H2O2 fluorescence, 45 min; higher = more signal, called active from +8 up or from −8 down
# [20] = target: NADPH oxidase 5 (Homo sapiens) (UniProt Q96PH1); assay: compounds shifting NOX5 Amplex Red fluorescence – cell-based, HEK293-NOX5, NOX inhibitor project, primary screen (AID 1161); settings: HEK293-NOX5, ionomycin, 45 min, higher = more signal
# Sequence of NADPH oxidase 5 (Homo sapiens) (Q96PH1 whole entry, looked up): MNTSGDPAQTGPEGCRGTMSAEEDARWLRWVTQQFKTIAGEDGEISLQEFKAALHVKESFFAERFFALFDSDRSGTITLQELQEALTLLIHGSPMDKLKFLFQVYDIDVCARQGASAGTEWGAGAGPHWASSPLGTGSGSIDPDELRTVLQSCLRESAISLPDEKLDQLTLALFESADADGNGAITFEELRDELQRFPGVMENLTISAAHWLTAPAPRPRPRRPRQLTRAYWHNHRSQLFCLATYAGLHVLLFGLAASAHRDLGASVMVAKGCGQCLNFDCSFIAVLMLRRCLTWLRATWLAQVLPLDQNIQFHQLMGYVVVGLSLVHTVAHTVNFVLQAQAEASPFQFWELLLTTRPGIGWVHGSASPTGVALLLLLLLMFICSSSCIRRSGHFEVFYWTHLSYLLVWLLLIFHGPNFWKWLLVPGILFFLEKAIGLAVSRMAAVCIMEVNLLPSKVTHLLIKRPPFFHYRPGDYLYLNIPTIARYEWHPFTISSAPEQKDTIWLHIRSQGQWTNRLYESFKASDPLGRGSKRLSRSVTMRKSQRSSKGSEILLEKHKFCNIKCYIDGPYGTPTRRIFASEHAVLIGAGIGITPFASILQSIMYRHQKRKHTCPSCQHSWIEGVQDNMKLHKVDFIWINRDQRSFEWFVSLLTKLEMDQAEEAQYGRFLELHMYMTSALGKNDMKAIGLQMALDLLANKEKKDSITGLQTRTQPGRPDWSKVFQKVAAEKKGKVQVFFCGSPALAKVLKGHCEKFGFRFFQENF
# Sequence of Torsin-1A (Homo sapiens) (O14656 whole entry, looked up): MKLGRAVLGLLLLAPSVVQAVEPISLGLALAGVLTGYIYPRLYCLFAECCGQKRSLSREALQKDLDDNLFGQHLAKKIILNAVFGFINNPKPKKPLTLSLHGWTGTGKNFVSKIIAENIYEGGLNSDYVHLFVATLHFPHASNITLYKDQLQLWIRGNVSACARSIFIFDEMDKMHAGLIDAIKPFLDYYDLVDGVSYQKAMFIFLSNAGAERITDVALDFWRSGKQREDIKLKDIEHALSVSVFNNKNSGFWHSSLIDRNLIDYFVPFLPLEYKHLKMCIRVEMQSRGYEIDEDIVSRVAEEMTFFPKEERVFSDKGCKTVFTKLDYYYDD
# Sequence of Streptavidin (Streptomyces avidinii) (P22629 whole entry, looked up): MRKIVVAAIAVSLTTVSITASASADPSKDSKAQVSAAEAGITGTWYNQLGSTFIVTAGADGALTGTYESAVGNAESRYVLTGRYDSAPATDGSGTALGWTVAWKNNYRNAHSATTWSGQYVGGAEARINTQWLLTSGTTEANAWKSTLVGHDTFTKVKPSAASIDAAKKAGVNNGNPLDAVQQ
# Sequence of NADPH oxidase 4 (Homo sapiens) (Q9NPH5 whole entry, looked up): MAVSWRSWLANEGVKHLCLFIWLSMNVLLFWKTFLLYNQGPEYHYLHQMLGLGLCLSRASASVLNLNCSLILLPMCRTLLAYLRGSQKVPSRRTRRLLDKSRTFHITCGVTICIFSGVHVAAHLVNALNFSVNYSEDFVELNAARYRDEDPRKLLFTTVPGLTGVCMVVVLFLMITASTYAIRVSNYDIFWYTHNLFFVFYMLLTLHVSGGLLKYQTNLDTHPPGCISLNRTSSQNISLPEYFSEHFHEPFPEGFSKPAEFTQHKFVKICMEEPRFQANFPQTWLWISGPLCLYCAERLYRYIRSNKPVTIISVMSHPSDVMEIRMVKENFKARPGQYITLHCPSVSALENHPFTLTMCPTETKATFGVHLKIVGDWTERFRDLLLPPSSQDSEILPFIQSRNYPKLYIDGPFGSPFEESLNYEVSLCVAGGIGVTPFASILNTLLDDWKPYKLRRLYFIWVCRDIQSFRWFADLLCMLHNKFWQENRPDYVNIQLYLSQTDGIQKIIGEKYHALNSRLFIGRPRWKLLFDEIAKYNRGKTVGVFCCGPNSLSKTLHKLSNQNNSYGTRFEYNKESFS
# Sequence of NADPH oxidase 2 (Homo sapiens) (P04839 whole entry, looked up): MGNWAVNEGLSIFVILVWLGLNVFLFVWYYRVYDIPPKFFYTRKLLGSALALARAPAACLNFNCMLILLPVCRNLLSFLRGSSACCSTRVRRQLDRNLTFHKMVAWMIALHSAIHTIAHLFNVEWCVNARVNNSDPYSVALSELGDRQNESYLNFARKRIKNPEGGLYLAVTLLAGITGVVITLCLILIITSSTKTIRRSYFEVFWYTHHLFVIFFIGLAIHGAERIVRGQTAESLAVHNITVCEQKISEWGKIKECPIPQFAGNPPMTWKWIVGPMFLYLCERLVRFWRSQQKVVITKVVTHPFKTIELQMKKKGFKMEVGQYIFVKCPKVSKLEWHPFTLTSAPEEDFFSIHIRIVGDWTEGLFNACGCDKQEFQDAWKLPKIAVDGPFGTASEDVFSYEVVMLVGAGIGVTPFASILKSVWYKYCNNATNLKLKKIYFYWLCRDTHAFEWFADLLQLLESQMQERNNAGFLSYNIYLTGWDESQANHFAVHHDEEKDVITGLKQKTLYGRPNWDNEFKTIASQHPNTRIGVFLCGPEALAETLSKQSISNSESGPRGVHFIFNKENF
compound,measurement,setting,value
CC(C)C(=C=CC[C@@H](O)c1cccc(OCCO)c1)C[C@@H](O)c1ccccn1,composite z-score,[1],0.189
same,z-score,[2],-0.846 (inactive)
same,z-score,[3],-0.382 (inactive)
same,z-score,[4],1.13 (inactive)
same,z-score,[5],-0.039 (inactive)
same,composite z-score,[6],-0.637
same,composite z-score,[7],-0.13
same,composite z-score,Torsin-1A (Homo sapiens) [8],-0.84
same,composite z-score,Torsin-1A (Homo sapiens) [9],0.405
same,composite z-score,[10],0.935
same,z-score,[11],0.599 (inactive)
same,composite z-score,[12],0.0502
same,z-score,[13],8.55 (active)
same,z-score,[14],0.809 (inactive)
same,z-score,[15],0.489 (inactive)
same,z-score,[16],0.527 (inactive)
same,z-score,[17],0.0722
same,z-score,[18],-1.37 (inactive)
same,z-score,[19],-0.666 (inactive)
same,z-score,[20],-1.45
CC(C)OC(=O)CC(=O)CC(O)c1ccc([N+](=O)[O-])cc1 (stereo not given),composite z-score,[1],0.0008
same,z-score,[2],-0.824 (inactive)
same,z-score,[3],0.402 (inactive)
same,z-score,[4],1.03 (inactive)
same,z-score,[5],1.59 (inactive)
same,composite z-score,[6],-0.402
same,composite z-score,[7],-0.0044
same,composite z-score,Torsin-1A (Homo sapiens) [8],0.913
same,composite z-score,Torsin-1A (Homo sapiens) [9],0.113
same,composite z-score,[10],-0.514
same,z-score,[11],-0.314 (inactive)
same,composite z-score,[12],0.0509
same,z-score,[13],1.92 (inactive)
same,z-score,[14],0.586 (inactive)
same,z-score,[15],0.0451 (inactive)
same,z-score,[16],0.438 (inactive)
same,z-score,[17],-0.243
same,z-score,[18],0.0696 (inactive)
same,z-score,[19],0.66 (inactive)
same,z-score,[20],0.39
O=C1O[C@H](c2ccccc2)[C@H](c2ccccc2)N2[C@H]1[C@@H](C(=O)N1CCCCCCC1)[C@]1(C(=O)Nc3ccc(C#CC4(O)CCCCCC4)cc31)[C@H]2c1ccc(O)cc1,composite z-score,[1],1.19
same,z-score,[2],-3.1 (inactive)
same,z-score,[3],-0.555 (inactive)
same,z-score,[4],-0.168 (inactive)
same,z-score,[5],-0.219 (inactive)
same,composite z-score,[6],2.76
same,composite z-score,[7],1.77
same,composite z-score,Torsin-1A (Homo sapiens) [8],1.13
same,composite z-score,Torsin-1A (Homo sapiens) [9],1.49
same,composite z-score,[10],1.45
same,z-score,[11],0.507 (inactive)
same,composite z-score,[12],2.47
same,z-score,[13],0.839 (inactive)
same,z-score,[14],0.222 (inactive)
same,z-score,[15],1.34 (inactive)
same,z-score,[16],0.491 (inactive)
same,z-score,[17],0.148
same,z-score,[18],1.33 (inactive)
same,z-score,[19],0.803 (inactive)
same,z-score,[20],1.17
COC(=O)[C@@]1(Cc2ccccc2CN=[N+]=[N-])N=C(c2ccc(OCCCO)cc2)O[C@H]1c1ccccc1,composite z-score,[1],0.337
same,z-score,[2],-4.77 (inactive)
same,z-score,[3],-1.09 (inactive)
same,z-score,[4],2.38 (inactive)
same,z-score,[5],-0.923 (inactive)
same,composite z-score,[6],-0.533
same,composite z-score,[7],0.412
same,composite z-score,Torsin-1A (Homo sapiens) [8],0.0213
same,composite z-score,Torsin-1A (Homo sapiens) [9],0.925
same,composite z-score,[10],0.381
same,z-score,[11],-0.571 (inactive)
same,composite z-score,[12],0.105
same,z-score,[13],23.6 (active)
same,z-score,[14],19.8 (active)
same,z-score,[15],0.882 (inactive)
same,z-score,[16],3.64 (inactive)
same,z-score,[17],0.216
same,z-score,[18],-2.19 (inactive)
same,z-score,[19],-0.348 (inactive)
same,z-score,[20],-2.48
COCCOC(=O)N1C(=O)[C@@]2(c3cc(C#CCCO)ccc31)[C@H](C(N)=O)[C@H]1C(=O)O[C@H](c3ccccc3)[C@H](c3ccccc3)N1[C@@H]2c1ccc(OCCO)cc1,composite z-score,[1],0.622
same,z-score,[2],-0.869 (inactive)
same,z-score,[3],-0.402 (inactive)
same,z-score,[4],-0.141 (inactive)
same,z-score,[5],-0.087 (inactive)
same,composite z-score,[6],0.438
same,composite z-score,[7],0.0391
same,composite z-score,Torsin-1A (Homo sapiens) [8],1.47
same,composite z-score,Torsin-1A (Homo sapiens) [9],0.684
same,composite z-score,[10],1.36
same,z-score,[11],-0.138 (inactive)
same,composite z-score,[12],0.157
same,z-score,[13],23.4 (active)
same,z-score,[14],5.49 (inactive)
same,z-score,[15],1.88 (inactive)
same,z-score,[16],1.3 (inactive)
same,z-score,[17],0.388
same,z-score,[18],1.78 (inactive)
same,z-score,[19],1.1 (inactive)
same,z-score,[20],0.785
CCCCC(=C=CC[C@H](O)c1ccc(OCCO)cc1)C[C@H](O)COCc1ccccc1,composite z-score,[1],-0.0866
same,z-score,[2],-0.92 (inactive)
same,z-score,[3],0.403 (inactive)
same,z-score,[4],10.3 (active)
same,z-score,[5],0.434 (inactive)
same,composite z-score,[6],-0.499
same,composite z-score,[7],-0.145
same,composite z-score,Torsin-1A (Homo sapiens) [8],-0.327
same,composite z-score,Torsin-1A (Homo sapiens) [9],0.388
same,composite z-score,[10],0.571
same,z-score,[11],-0.088 (inactive)
same,composite z-score,[12],-0.235
same,z-score,[13],18.2 (active)
same,z-score,[14],3.18 (inactive)
same,z-score,[15],0.871 (inactive)
same,z-score,[16],1.02 (inactive)
same,z-score,[17],-0.881
same,z-score,[18],-0.751 (inactive)
same,z-score,[19],-0.446 (inactive)
same,z-score,[20],-2.05
O=C1NC(=O)C2C1C=CC(C(O)c1ccccn1)N2Nc1ccc(Cl)cc1Cl (stereo not given),composite z-score,[1],0.0314
same,z-score,[2],0.203 (inactive)
same,z-score,[3],-0.595 (inactive)
same,z-score,[4],0.0535 (inactive)
same,z-score,[5],-0.0259 (inactive)
same,composite z-score,[6],1.16
same,composite z-score,[7],-0.101
same,composite z-score,Torsin-1A (Homo sapiens) [8],-0.117
same,composite z-score,Torsin-1A (Homo sapiens) [9],0.175
same,composite z-score,[10],-0.517
same,z-score,[11],-0.889 (inactive)
same,composite z-score,[12],0.121
same,z-score,[13],0.625 (inactive)
same,z-score,[14],0.435 (inactive)
same,z-score,[15],-0.343 (inactive)
same,z-score,[16],0.949 (inactive)
same,z-score,[17],-0.881
same,z-score,[18],-1.39 (inactive)
same,z-score,[19],-4.83 (inactive)
same,z-score,[20],-3.38
[N-]=[N+]=Nc1ccccc1C[C@]1(C(=O)NCc2ccccc2)COC(c2ccc(OCCCO)cc2)=N1,composite z-score,[1],0.607
same,z-score,[2],-4.89 (inactive)
same,z-score,[3],0.106 (inactive)
same,z-score,[4],0.101 (inactive)
same,z-score,[5],-1.31 (inactive)
same,composite z-score,[6],1.01
same,composite z-score,[7],-0.104
same,composite z-score,Torsin-1A (Homo sapiens) [8],0.413
same,composite z-score,Torsin-1A (Homo sapiens) [9],0.932
same,composite z-score,[10],0.153
same,z-score,[11],0.325 (inactive)
same,composite z-score,[12],-0.442
same,z-score,[13],30.8 (active)
same,z-score,[14],30.8 (active)
same,z-score,[15],3.25 (inactive)
same,z-score,[16],3.49 (inactive)
same,z-score,[17],-0.351
same,z-score,[18],-3.07 (inactive)
same,z-score,[19],-1.03 (inactive)
same,z-score,[20],-1.91
